# Measurements taken from the supplement of paper PMC6555819.
# Columns and labels:
# Test in all cases: PBM binding z-score (relative to random genomic background probes); higher = stronger binding; sequences stand for … in GC…GCGATTGACAGCGTAGAATGAAGG
# [1] = system: PPARg:RXRa DBDmut IVT, anti-RXR (DBD mutation: RXRa K156A/R161A, NR concentration 270 nM, RXRa partner concentration 90 nM)
# How it was run: (§1)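 Ligand-free nuclear receptor dimers were applied to custom Agilent 4×180K protein-binding microarrays whose double-stranded probes carried direct-repeat seeds, single-nucleotide variants, half-site ablations and random human genomic background sequences in 34-nt variable regions. Incubation lasted 1 h. Binding z-scores were computed against the random background probes from regression-normalized fluorescence.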
# [2] = system: PPARg:RXRa IVT, anti-PPARg (NR concentration 270 nM, RXRa partner concentration 90 nM)
# How it was run: as §1
# [3] = system: PPARg DBDmut:RXRa IVT, anti-PPARg (DBD mutation: PPARg1 K132A/R137A, NR concentration 270 nM, RXRa partner concentration 90 nM)
# How it was run: as §1
# [4] = system: PPARg DBDmut IVT, anti-PPARg (DBD mutation: PPARg1 K132A/R137A, NR concentration 270 nM)
# How it was run: as §1
# [5] = system: PPARg homodimer (NR concentration 180 nM)
# How it was run: as §1
# [6] = system: PXR:RXRa (NR concentration 270 nM, RXRa partner concentration 90 nM)
# How it was run: as §1
# [7] = system: PXR homodimer (NR concentration 270 nM)
# How it was run: as §1
# [8] = system: RARa:RXR (NR concentration 270 nM, RXRa partner concentration 90 nM)
# How it was run: as §1
# [9] = system: RARa homodimer (NR concentration 270 nM)
# How it was run: as §1
# [10] = system: RARb:RXRa (NR concentration 270 nM, RXRa partner concentration 90 nM)
# How it was run: as §1
sequence,measurement,setting,value
CTCTAAAGGTCGGTTGAGGTGAGTATACGGATAA,PBM binding z-score,[1],0.506
same,PBM binding z-score,[2],1.04
same,PBM binding z-score,[3],0.0568
same,PBM binding z-score,[4],0.0389
same,PBM binding z-score,[5],1.04
same,PBM binding z-score,[6],3.48
same,PBM binding z-score,[7],0.187
same,PBM binding z-score,[8],2.31
same,PBM binding z-score,[9],-0.146
same,PBM binding z-score,[10],3.31
GCTAGTTGTTCAGTAAAAGGTCACACACCGGTCG,PBM binding z-score,[1],0.391
same,PBM binding z-score,[2],1.95
same,PBM binding z-score,[3],0.53
same,PBM binding z-score,[4],0.109
same,PBM binding z-score,[5],3.86
same,PBM binding z-score,[6],4.88
same,PBM binding z-score,[7],1.13
same,PBM binding z-score,[8],5.29
same,PBM binding z-score,[9],2.41
same,PBM binding z-score,[10],3.91
CCAGACAGGTGACAAGGTAACTCAGCCTCGATTA,PBM binding z-score,[1],1.41
same,PBM binding z-score,[2],1.61
same,PBM binding z-score,[3],-0.344
same,PBM binding z-score,[4],-0.0688
same,PBM binding z-score,[5],0.918
same,PBM binding z-score,[6],-0.151
same,PBM binding z-score,[7],-0.207
same,PBM binding z-score,[8],0.278
same,PBM binding z-score,[9],0.367
same,PBM binding z-score,[10],0.783
GGAACGAGGGCAAGTTGACAGCAGAGTTTGATGG,PBM binding z-score,[1],4.05
same,PBM binding z-score,[2],3
same,PBM binding z-score,[3],-0.195
same,PBM binding z-score,[4],-0.654
same,PBM binding z-score,[5],0.481
same,PBM binding z-score,[6],0.693
same,PBM binding z-score,[7],0.641
same,PBM binding z-score,[8],0.4
same,PBM binding z-score,[9],-0.316
same,PBM binding z-score,[10],2.51
CATACTGGGTCAGCTAGGCCAGAGTAGGGACGGC,PBM binding z-score,[1],4.6
same,PBM binding z-score,[2],5.45
same,PBM binding z-score,[3],0.321
same,PBM binding z-score,[4],0.266
same,PBM binding z-score,[5],0.468
same,PBM binding z-score,[6],0.34
same,PBM binding z-score,[7],-0.327
same,PBM binding z-score,[8],0.776
same,PBM binding z-score,[9],-0.0823
same,PBM binding z-score,[10],3.04
CCGACTGGGGCAAAGGTTACCTTACTCAGTACGA,PBM binding z-score,[1],5
same,PBM binding z-score,[2],5.64
same,PBM binding z-score,[3],0.278
same,PBM binding z-score,[4],-0.11
same,PBM binding z-score,[5],1.61
same,PBM binding z-score,[6],2.22
same,PBM binding z-score,[7],-0.485
same,PBM binding z-score,[8],3.41
same,PBM binding z-score,[9],-0.487
same,PBM binding z-score,[10],2.19
AGGCAAAGTTCAGGACGAGGTAACGTAAAGCACG,PBM binding z-score,[1],-0.11
same,PBM binding z-score,[2],1.19
same,PBM binding z-score,[3],0.287
same,PBM binding z-score,[4],-0.24
same,PBM binding z-score,[5],2.28
same,PBM binding z-score,[6],2.89
same,PBM binding z-score,[7],1.59
same,PBM binding z-score,[8],2.82
same,PBM binding z-score,[9],1.16
same,PBM binding z-score,[10],4.26
CGTCAAAGTTCAAGGTACCGTAACAGAAAGCAGC,PBM binding z-score,[1],0.47
same,PBM binding z-score,[2],1.61
same,PBM binding z-score,[3],0.0848
same,PBM binding z-score,[4],0.822
same,PBM binding z-score,[5],2.35
same,PBM binding z-score,[6],3.99
same,PBM binding z-score,[7],2.46
same,PBM binding z-score,[8],3.45
same,PBM binding z-score,[9],0.789
same,PBM binding z-score,[10],5.08
TAGCCTAGCTCATTGGGCCAGTATAGTACGCATC,PBM binding z-score,[1],0.043
same,PBM binding z-score,[2],-0.244
same,PBM binding z-score,[3],-0.824
same,PBM binding z-score,[4],-1.08
same,PBM binding z-score,[5],-1.36
same,PBM binding z-score,[6],-0.795
same,PBM binding z-score,[7],-0.368
same,PBM binding z-score,[8],-0.451
same,PBM binding z-score,[9],-1.17
same,PBM binding z-score,[10],-0.719
TAGTCTAGGTCATTCAGGGGCCAGTATAGAAAGC,PBM binding z-score,[1],5.32
same,PBM binding z-score,[2],5.97
same,PBM binding z-score,[3],1.69
same,PBM binding z-score,[4],1.74
same,PBM binding z-score,[5],2.29
same,PBM binding z-score,[6],2.53
same,PBM binding z-score,[7],0.48
same,PBM binding z-score,[8],3.32
same,PBM binding z-score,[9],0.639
same,PBM binding z-score,[10],3.73
CGTCCAAGGTCAAGGTCAGTGTAAGAGACTCGAA,PBM binding z-score,[1],3.46
same,PBM binding z-score,[2],4.48
same,PBM binding z-score,[3],2.06
same,PBM binding z-score,[4],0.0248
same,PBM binding z-score,[5],3.45
same,PBM binding z-score,[6],5.09
same,PBM binding z-score,[7],1.07
same,PBM binding z-score,[8],5.28
same,PBM binding z-score,[9],2.14
same,PBM binding z-score,[10],5.47
ACTAGCAGGCCGAGGGTCACTCAAGATTAGTCCG,PBM binding z-score,[1],-0.156
same,PBM binding z-score,[2],1.16
same,PBM binding z-score,[3],-0.888
same,PBM binding z-score,[4],-0.885
same,PBM binding z-score,[5],0.902
same,PBM binding z-score,[6],1.71
same,PBM binding z-score,[7],-0.0802
same,PBM binding z-score,[8],2.32
same,PBM binding z-score,[9],-0.0933
same,PBM binding z-score,[10],2.43
TCATATAGGTAAATGCTAGGTCAAAGTCCGATCT,PBM binding z-score,[1],4.1
same,PBM binding z-score,[2],3.27
same,PBM binding z-score,[3],0.472
same,PBM binding z-score,[4],1.99
same,PBM binding z-score,[5],1.7
same,PBM binding z-score,[6],1.98
same,PBM binding z-score,[7],1.11
same,PBM binding z-score,[8],2.7
same,PBM binding z-score,[9],1.22
same,PBM binding z-score,[10],1.88
GGAACGAGGGCATTCCAGTTGATAGCATGGCGAT,PBM binding z-score,[1],3.02
same,PBM binding z-score,[2],2.32
same,PBM binding z-score,[3],0.37
same,PBM binding z-score,[4],-0.74
same,PBM binding z-score,[5],0.527
same,PBM binding z-score,[6],2.19
same,PBM binding z-score,[7],0.706
same,PBM binding z-score,[8],0.917
same,PBM binding z-score,[9],-0.491
same,PBM binding z-score,[10],1.81
AGAACGAGGGCAATGAATTGATAGCACGGGTGGC,PBM binding z-score,[1],3.39
same,PBM binding z-score,[2],2.58
same,PBM binding z-score,[3],0.112
same,PBM binding z-score,[4],-0.0881
same,PBM binding z-score,[5],-0.139
same,PBM binding z-score,[6],0.372
same,PBM binding z-score,[7],0.123
same,PBM binding z-score,[8],0.568
same,PBM binding z-score,[9],0.175
same,PBM binding z-score,[10],2.01
ACAGACAGGTGCGTGAAGGTAACTCAGCTGGACG,PBM binding z-score,[1],-0.935
same,PBM binding z-score,[2],-0.58
same,PBM binding z-score,[3],0.0563
same,PBM binding z-score,[4],-0.077
same,PBM binding z-score,[5],-0.238
same,PBM binding z-score,[6],-0.583
same,PBM binding z-score,[7],-0.495
same,PBM binding z-score,[8],-0.585
same,PBM binding z-score,[9],-0.862
same,PBM binding z-score,[10],-0.307
TCAGACTGGTGAAGGTAACTCAGGTACGCAGTCG,PBM binding z-score,[1],1.41
same,PBM binding z-score,[2],0.112
same,PBM binding z-score,[3],-0.324
same,PBM binding z-score,[4],-0.759
same,PBM binding z-score,[5],-0.234
same,PBM binding z-score,[6],0.0294
same,PBM binding z-score,[7],-0.386
same,PBM binding z-score,[8],0.305
same,PBM binding z-score,[9],-0.373
same,PBM binding z-score,[10],-0.0149
TCTATTAGTTGATTAGGACAACCGAAACAGCGGA,PBM binding z-score,[1],2.5
same,PBM binding z-score,[2],0.979
same,PBM binding z-score,[3],0.853
same,PBM binding z-score,[4],1.57
same,PBM binding z-score,[5],1.65
same,PBM binding z-score,[6],0.749
same,PBM binding z-score,[7],0.881
same,PBM binding z-score,[8],0.862
same,PBM binding z-score,[9],2.34
same,PBM binding z-score,[10],0.68
AGCACGAGGGCACGCTGAGTTGATAGCAGAGTAG,PBM binding z-score,[1],2.09
same,PBM binding z-score,[2],2.17
same,PBM binding z-score,[3],0.0423
same,PBM binding z-score,[4],-0.669
same,PBM binding z-score,[5],0.0355
same,PBM binding z-score,[6],1.32
same,PBM binding z-score,[7],0.313
same,PBM binding z-score,[8],0.919
same,PBM binding z-score,[9],-0.335
same,PBM binding z-score,[10],2.59
TCATATAGGTATTACAGGTGAAAGTCGGCATCTA,PBM binding z-score,[1],3.05
same,PBM binding z-score,[2],1.69
same,PBM binding z-score,[3],0.864
same,PBM binding z-score,[4],0.68
same,PBM binding z-score,[5],1.37
same,PBM binding z-score,[6],0.945
same,PBM binding z-score,[7],0.656
same,PBM binding z-score,[8],1.39
same,PBM binding z-score,[9],1.42
same,PBM binding z-score,[10],0.578
CGTGCTAGGTCATGGTCAGCTAATCTACAGTATG,PBM binding z-score,[1],4.45
same,PBM binding z-score,[2],4.25
same,PBM binding z-score,[3],0.168
same,PBM binding z-score,[4],-0.51
same,PBM binding z-score,[5],1.36
same,PBM binding z-score,[6],1.5
same,PBM binding z-score,[7],-0.399
same,PBM binding z-score,[8],2.51
same,PBM binding z-score,[9],-0.32
same,PBM binding z-score,[10],3.94
ATCTCTAGGTAGGACTCAGTTCAGTGAAGAACGC,PBM binding z-score,[1],0.406
same,PBM binding z-score,[2],0.852
same,PBM binding z-score,[3],0.763
same,PBM binding z-score,[4],1.31
same,PBM binding z-score,[5],0.939
same,PBM binding z-score,[6],0.751
same,PBM binding z-score,[7],1.95
same,PBM binding z-score,[8],0.353
same,PBM binding z-score,[9],1.12
same,PBM binding z-score,[10],0.407
CCTCGGAGGACAACAGGAGGTCTGAGCTGCCAGA,PBM binding z-score,[1],-0.107
same,PBM binding z-score,[2],-0.71
same,PBM binding z-score,[3],-1.05
same,PBM binding z-score,[4],-1.49
same,PBM binding z-score,[5],-0.258
same,PBM binding z-score,[6],-0.738
same,PBM binding z-score,[7],-0.871
same,PBM binding z-score,[8],-0.635
same,PBM binding z-score,[9],-0.516
same,PBM binding z-score,[10],0.983
TAGCCTAGGTCATTGGGCGAGTATAGTACGCATC,PBM binding z-score,[1],1.88
same,PBM binding z-score,[2],3.05
same,PBM binding z-score,[3],0.311
same,PBM binding z-score,[4],-0.0966
same,PBM binding z-score,[5],1.15
same,PBM binding z-score,[6],1.59
same,PBM binding z-score,[7],-0.283
same,PBM binding z-score,[8],2.09
same,PBM binding z-score,[9],-0.259
same,PBM binding z-score,[10],3.69
